Common to all, as to assay: NCI-60 one-dose screen, 48 h (100 = growth as untreated, 0 = no growth, -100 = all killed)
One assay deals with SK-MEL-2 melanoma. To be noted: 10 µM unless noted.
Another assay deals with EKVX NSCLC. To be noted: 10 µM unless noted.
For a further assay, the system named is SN12C renal. The conditions noted are these: 10 µM unless noted.
The test system of a further assay is UO-31 renal. The conditions noted are these: 10 µM unless noted.
For a further assay, the system named is TK-10 renal. The conditions noted are these: 10 µM unless noted.
Another assay deals with ACHN renal. To be noted: 10 µM unless noted.
In another assay the test system is CAKI-1 renal. The conditions noted are these: 10 µM unless noted.
In a further assay the test system is A498 renal. To be noted: 10 µM unless noted.
The next assay deals with CCRF-CEM leukemia. The conditions noted are these: 10 µM unless noted.
A further assay has as its system MOLT-4 leukemia. The conditions noted are these: 10 µM unless noted.
In another assay the test system is SR leukemia. To be noted: 10 µM unless noted.
The next assay has as its system RPMI-8226 leukemia. To be noted: 10 µM unless noted.
Another assay concerns OVCAR-8 ovarian. To be noted: 10 µM unless noted.
For a further assay, the system named is OVCAR-5 ovarian. To be noted: 10 µM unless noted.
The test system of another assay is OVCAR-4 ovarian. The conditions noted are these: 10 µM.
For the next assay, the system named is SK-OV-3 ovarian. To be noted: 10 µM unless noted.
For another assay, the system named is OVCAR-3 ovarian. The conditions noted are these: 10 µM unless noted.
The test system of another assay is HS 578T breast. The conditions noted are these: 10 µM unless noted.
The test system of another assay is NCI/ADR-RES ovarian. The conditions noted are these: 10 µM unless noted.
The test system of another assay is IGROV1 ovarian. To be noted: 10 µM unless noted.

Experimental findings from PubChem BioAssay (NCI) are described below.

Molecules are shown by their SMILES. About 83,000 compounds went through this panel and 20% of them were active in at least one assay; those are over-represented in the sample as a whole.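 In brief: 96-well plates, 48 h treatment, single concentration, percent growth endpoint.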 Unmarked numbers belong to inactive results. Calls of active or inactive are those of the source. The calls were made as follows: active = growth percent below 10; inactive = the rest.

For `N/C(=N\c1nc2ccccc2[nH]1)NC(=O)Cc1cccc2ccccc12`, the growth with SK-MEL-2 melanoma is 65.6%; with EKVX NSCLC, 75.6%; in the assay with SN12C renal it was 98.8%; in the assay on UO-31 renal it was 50.3%; in the assay with TK-10 renal it was 106%; in the assay on ACHN renal, 88.9%. Besides, the growth in the assay with CAKI-1 renal was 82.9%; with A498 renal, 80.6%; in the assay on CCRF-CEM leukemia, 86%; in the assay with MOLT-4 leukemia it was 30.4%; in the assay on SR leukemia, 115%; in the assay on RPMI-8226 leukemia, 92.9%. Also, the growth with OVCAR-8 ovarian is 27.5%; in the assay with OVCAR-5 ovarian, 88.6%; with OVCAR-4 ovarian, 70.6%; in the assay with SK-OV-3 ovarian, 92.5%; in the assay with OVCAR-3 ovarian, 120%; with HS 578T breast it was 84.1%. In the assay with NCI/ADR-RES ovarian, the growth is 79.9%.

With `CC1(C)CC(=O)c2c(ccc(C(=O)C[C@@H](N)CO)c2N)O1`, the growth in the assay with SK-MEL-2 melanoma is 9.07% (active); in the assay on EKVX NSCLC, 80.7%; with SN12C renal it was 14.8%; with UO-31 renal, 25.1%; in the assay with TK-10 renal, 61.4%; in the assay with ACHN renal, 36.3%. Further, the growth in the assay with CAKI-1 renal is 4.82% (active); with A498 renal, -70.4% (active); in the assay on CCRF-CEM leukemia it was 13%; in the assay on MOLT-4 leukemia it was 21%; in the assay on SR leukemia, 14.7%; in the assay on RPMI-8226 leukemia it was 0.0254% (active). The growth with OVCAR-8 ovarian is 7.69% (active); in the assay with OVCAR-5 ovarian, 49.8%; in the assay on OVCAR-4 ovarian, 71.1%; with IGROV1 ovarian, 12.9%; in the assay with OVCAR-3 ovarian it was 0.385% (active); in the assay with HS 578T breast, 84.7%.

As for `O=C(C[n+]1ccn(CC(OCc2ccc(Cl)cc2Cl)c2ccc(Cl)cc2Cl)c1)c1ccc(F)cc1` (centres undefined), the growth in the assay with SK-MEL-2 melanoma is -88% (active); with EKVX NSCLC, -77.8% (active); in the assay on SN12C renal it was -93.5% (active); with UO-31 renal, 84.1%; with TK-10 renal it was -46.1% (active); in the assay with ACHN renal, 26.5%. Besides, the growth in the assay on CAKI-1 renal is 79.7%; in the assay on A498 renal it was -12.3% (active); in the assay with CCRF-CEM leukemia, -12.1% (active); with MOLT-4 leukemia it was -19.9% (active); in the assay with SR leukemia, -52.9% (active); with RPMI-8226 leukemia, -46.3% (active). Besides, the growth in the assay on OVCAR-8 ovarian is -90.5% (active); with OVCAR-5 ovarian, -93.4% (active); in the assay on OVCAR-4 ovarian, -96.2% (active); in the assay with SK-OV-3 ovarian, 26.3%; in the assay on OVCAR-3 ovarian, -93% (active); with HS 578T breast, -57.1% (active). In the assay on NCI/ADR-RES ovarian, the growth was 103%.

For `O=[N+]([O-])c1cc([N+](=O)[O-])c(NN=C(c2ccc(O)cc2)c2ccc(O)cc2)cc1Cl`, the growth with SK-MEL-2 melanoma is -94% (active); in the assay with EKVX NSCLC, 38.8%; in the assay on SN12C renal, -78.6% (active); in the assay with UO-31 renal it was -98.4% (active); with TK-10 renal, -57% (active); in the assay on ACHN renal, -62.7% (active). In addition, the growth in the assay with CAKI-1 renal was 42.3%; in the assay on A498 renal, 73.4%; in the assay on CCRF-CEM leukemia it was 82.1%; with MOLT-4 leukemia it was 53.4%; in the assay with SR leukemia, 18.8%; with RPMI-8226 leukemia it was 67%. The growth with OVCAR-8 ovarian is -76.6% (active); in the assay with OVCAR-5 ovarian it was 78.1%; in the assay with OVCAR-4 ovarian, -47.7% (active); with SK-OV-3 ovarian, 99.5%; in the assay with OVCAR-3 ovarian, -94.6% (active); in the assay with HS 578T breast, -55.6% (active). Also, the growth in the assay with NCI/ADR-RES ovarian was -56.8% (active).

`CCOC(=O)c1nn(C2CCCCO2)c2ccc(NC(=O)CN3CCCC3)cc12` (centres undefined): the growth was 107% in the assay on SK-MEL-2 melanoma; 95.8% in the assay with EKVX NSCLC; 98.9% in the assay with SN12C renal; 84.4% with UO-31 renal; 103% in the assay with TK-10 renal; 101% with ACHN renal. Besides, the growth in the assay with CAKI-1 renal was 91.5%; in the assay with A498 renal it was 78.9%; with CCRF-CEM leukemia, 108%; in the assay on MOLT-4 leukemia, 99.3%; in the assay with SR leukemia, 103%; in the assay with RPMI-8226 leukemia, 105%. The growth was 101% in the assay with OVCAR-8 ovarian; 99.1% in the assay with OVCAR-5 ovarian; 99.4% with OVCAR-4 ovarian; 102% in the assay on IGROV1 ovarian; 109% in the assay on OVCAR-3 ovarian; 95.4% in the assay on HS 578T breast. The growth with NCI/ADR-RES ovarian was 103%.

For `COC(=O)c1cc2c(=O)[nH]cc3c2c(n1)CCC3`, the growth with SK-MEL-2 melanoma was 95.2%; with EKVX NSCLC, 101%; in the assay with SN12C renal, 97.2%; in the assay with UO-31 renal it was 75.4%; with TK-10 renal it was 106%; in the assay on ACHN renal, 105%. For the same compound, the growth in the assay on CAKI-1 renal was 97.4%; in the assay on A498 renal, 104%; in the assay on CCRF-CEM leukemia, 103%; in the assay with MOLT-4 leukemia, 100%; in the assay with SR leukemia, 113%; in the assay with RPMI-8226 leukemia, 76.2%. In addition, the growth in the assay on OVCAR-8 ovarian is 105%; with OVCAR-5 ovarian, 99.8%; in the assay with OVCAR-4 ovarian, 103%; in the assay on SK-OV-3 ovarian, 100%; in the assay on OVCAR-3 ovarian, 99.1%; with HS 578T breast, 109%. In addition, in the assay with NCI/ADR-RES ovarian, the growth is 108%.

As for `CCCCCCCCCCCCCC[n+]1cccc(C(N)=O)c1`, the growth in the assay on SK-MEL-2 melanoma was -12.1% (active); in the assay on EKVX NSCLC, -16.2% (active); with SN12C renal, 1.56% (active); in the assay on UO-31 renal, 62%; in the assay on TK-10 renal, 24%; in the assay with ACHN renal it was 35.4%. Besides, the growth in the assay on CAKI-1 renal was 15.5%; in the assay on A498 renal it was 61.1%; with CCRF-CEM leukemia it was -18.8% (active); in the assay on MOLT-4 leukemia, -31% (active); in the assay with SR leukemia it was -25.9% (active); in the assay with RPMI-8226 leukemia it was -51.2% (active). Besides, the growth in the assay on OVCAR-8 ovarian was 18%; in the assay on OVCAR-5 ovarian, 44.2%; in the assay with OVCAR-4 ovarian, 14.5%; in the assay on SK-OV-3 ovarian, 23.3%; in the assay with OVCAR-3 ovarian, -32.4% (active); with NCI/ADR-RES ovarian it was 105%.

For the compound `C#CC(OC(=O)N(C)C)(c1ccccc1)c1ccc(F)cc1` (centres undefined), the growth is 102% in the assay on SK-MEL-2 melanoma; 116% in the assay on EKVX NSCLC; 96.7% in the assay with SN12C renal; 89.3% in the assay with UO-31 renal; 125% in the assay on TK-10 renal; 101% in the assay on ACHN renal. Moreover, the growth is 91.8% in the assay on CAKI-1 renal; 105% in the assay with A498 renal; 116% with CCRF-CEM leukemia; 98% with MOLT-4 leukemia; 108% in the assay with SR leukemia; 128% with RPMI-8226 leukemia. Also, the growth in the assay with OVCAR-8 ovarian is 93.5%; with OVCAR-5 ovarian it was 93.4%; in the assay with OVCAR-4 ovarian, 107%; with SK-OV-3 ovarian, 114%; in the assay with OVCAR-3 ovarian, 133%; in the assay with HS 578T breast, 128%. Moreover, the growth in the assay on NCI/ADR-RES ovarian was 89.3%.

On to `Cn1c(=O)c(C#N)c(-c2ccco2)n2c(S(=O)(=O)Cc3ccccc3)nnc12`, for which the growth in the assay with SK-MEL-2 melanoma is 58.5%; in the assay on EKVX NSCLC it was 99.7%; in the assay with SN12C renal it was 110%; in the assay with UO-31 renal it was 41.4%; in the assay on TK-10 renal, 78.3%; in the assay on ACHN renal, 65.9%. Also, the growth in the assay with CAKI-1 renal is 82.4%; with A498 renal, 84.8%; with CCRF-CEM leukemia it was 77.4%; in the assay on MOLT-4 leukemia, 102%; with SR leukemia, 65.3%; with RPMI-8226 leukemia, 80.4%. Moreover, the growth is 48.9% in the assay on OVCAR-8 ovarian; 99.3% in the assay with OVCAR-5 ovarian; 81.9% in the assay on OVCAR-4 ovarian; 111% with SK-OV-3 ovarian; 103% with OVCAR-3 ovarian; 124% with HS 578T breast. The growth in the assay on NCI/ADR-RES ovarian is 90.4%.
